# Most compounds without a hit are left out; they make up all but 5.2% or so of the library.
# Yeast superoxide: reduction of superoxide in aged yeast, primary screen, HTS; S. cerevisiae aged cells, superoxide DHE fluorescence; hits give low values; superoxide response (% of plate mean), % at 10 µM; 0.18% of 330,000 active;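 active = superoxide response under a set limit, about three screen SD below normal, cut at about 65% in these data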;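 note: yeast aged for seven days with compound at 30 °C before DHE staining; 100% = average MFI of all compound-treated wells on the plate with controls excluded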
# CendR NRP1 mod: modulators of CendR peptide binding to NRP-1, primary screen, biochemical, fluorescence polarization, uHTS; inhibition, % at 25 µM; 0.85% of 360,000 active; FAM-RPARPAR peptide binding to NRP-1; AID 602438, 2012; Neuropilin-1 (Homo sapiens), O14786;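 active = inhibition or corrected inhibition above about 18%, plus a signal ratio from 0.5 to 1.5, limit read from the data, passing the limit was not always enough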
# Target sequence (O14786 whole entry, looked up): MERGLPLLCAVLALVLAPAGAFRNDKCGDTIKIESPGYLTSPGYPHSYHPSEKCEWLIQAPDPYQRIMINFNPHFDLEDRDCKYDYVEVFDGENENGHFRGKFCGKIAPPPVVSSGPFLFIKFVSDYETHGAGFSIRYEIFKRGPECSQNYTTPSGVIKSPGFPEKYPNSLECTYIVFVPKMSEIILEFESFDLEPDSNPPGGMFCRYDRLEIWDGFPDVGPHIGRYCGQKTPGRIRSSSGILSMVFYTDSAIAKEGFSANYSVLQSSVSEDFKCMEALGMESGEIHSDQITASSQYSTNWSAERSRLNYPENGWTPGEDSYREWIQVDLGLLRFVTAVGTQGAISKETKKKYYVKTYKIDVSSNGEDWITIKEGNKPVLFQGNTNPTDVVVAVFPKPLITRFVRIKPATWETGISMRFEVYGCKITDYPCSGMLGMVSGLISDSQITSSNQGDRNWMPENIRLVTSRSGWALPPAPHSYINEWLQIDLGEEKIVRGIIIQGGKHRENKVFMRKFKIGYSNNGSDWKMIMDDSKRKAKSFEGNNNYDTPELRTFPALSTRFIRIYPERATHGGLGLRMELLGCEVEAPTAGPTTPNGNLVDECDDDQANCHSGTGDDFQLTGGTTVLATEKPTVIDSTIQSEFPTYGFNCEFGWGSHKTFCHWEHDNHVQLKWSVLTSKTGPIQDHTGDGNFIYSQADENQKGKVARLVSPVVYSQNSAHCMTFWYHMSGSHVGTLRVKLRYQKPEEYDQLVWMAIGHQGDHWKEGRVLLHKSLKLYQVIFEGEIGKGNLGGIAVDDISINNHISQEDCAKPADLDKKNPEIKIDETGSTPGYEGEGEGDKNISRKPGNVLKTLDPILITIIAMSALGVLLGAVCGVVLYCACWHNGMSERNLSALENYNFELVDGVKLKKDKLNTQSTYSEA
# APOBEC3G inh: APOBEC3G DNA deaminase inhibitors, primary screen, biochemical, fluorescence, single-stranded DNA substrate, uHTS | recombinant A3G, ssDNA deamination FAM/TAMRA fluorescence | inhibition, % at 20 µM | 0.28% of 330,000 active | AID 493012, 2011;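 active = inhibition of at least 40% at 20 µM, with no more than 30% in the related APOBEC3A deaminase screen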;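 note: plate controls were DMSO wells with A3G for no effect and wells lacking A3G enzyme for full effect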
# ALR inh: inhibitors of human ALR sulfhydryl oxidase, primary screen, biochemical, H2O2 detection, HRP-luminol luminescence, single point. purified ALR, DTT oxidation. inhibition, % (test concentration not listed). 3.8% of 290,000 active. AID 485317, 2010;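 active = mean replicate inhibition above about 79%, with every replicate also reaching it, limit read from the data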
# APOBEC3A inh: APOBEC3A ssDNA deaminase inhibitors, primary screen, selectivity assay for APOBEC3G inhibitor project, biochemical, FAM/TAMRA oligo cleavage fluorescence; DNA dC->dU-editing enzyme APOBEC-3A (Homo sapiens), P31941; recombinant A3A, FAM/TAMRA ssDNA deamination fluorescence; inhibition, % at 20 µM; 0.41% of 330,000 active;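 active = at least 40% inhibition at 20 µM here, with at most 30% in a related deaminase screen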;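 note: plate controls were A3A with DMSO for no effect and wells lacking A3A enzyme for full effect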
# PfM18AAP inh-1: PfM18AAP inhibitors, malaria aminopeptidase, primary screen, biochemical, QFRET, recombinant enzyme. 1.2% of 290,000 active. H-Glu-NHMec fluorogenic cleavage. AID 1822, 2009. inhibition, % at 7.35 µM. M18 aspartyl aminopeptidase (Plasmodium falciparum 3D7);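 active = inhibition above the campaign mean inhibition over all tested compounds plus 3 SD, cut at about 28% in these data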;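 note: 0% = plate median of test compound wells and 100% = 2 mM ZnCl2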
# PfM18AAP inh-2: PfM18AAP inhibitors, malaria aminopeptidase, confirmation, biochemical, QFRET, recombinant enzyme, triplicate | 28% of 2,400 active | AID 2170, 2009 | H-Glu-NHMec fluorogenic cleavage | inhibition, % at 7.35 µM | shares compounds with PfM18AAP inh-1;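 active = mean inhibition over replicate wells above the hit cutoff set for the earlier primary screen, cut at about 29% in these data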;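 note: 0% = median of test compound wells and 100% = 2 mM ZnCl2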
# CTSL1 confirm: cathepsin L1 inhibitors, retest, confirmation, counter-screen for PFM18AAP inhibitor project, biochemical, QFRET, triplicate. inhibition, % at 5.96 µM. shares compounds with PfM18AAP inh-1. purified cathepsin L1, Z-Leu-Arg-MCA fluorescence. AID 2178, 2009. 2,400 tested, under 10 active;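 active = average inhibition across replicates above the hit cutoff set in the earlier primary screen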;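 note: 0% = median of test compound wells and 100% = Z-Phe-Ala-diazomethylketone 1 µM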
# * = called active by the depositor; u = inconclusive; x = no result given.
SMILES,Yeast superoxide,CendR NRP1 mod,APOBEC3G inh,ALR inh,APOBEC3A inh,PfM18AAP inh-1,PfM18AAP inh-2,CTSL1 confirm
CN1CCN(C(=O)C2CCN(S(=O)(=O)c3cnc[nH]3)CC2)CC1,110,2,-3,x,-2,-1,x,x
COc1ccc(OC)c(/C=N/Nc2nncn2/N=C/c2cc(OC)ccc2OC)c1,87,0,-4,-3,4,51*,-44,1
O=C(N/N=C/c1ccncc1)c1cc(Br)ccc1OCc1ccccc1,105,-7,-4,-6,-4,3,x,x
COC(=O)c1[nH]c(=O)c2ccccc2c1OCc1ccccc1,88,5,-5,x,-2,-1,x,x
NNC(=O)c1nc2ccccc2s1,x,4,x,x,x,x,x,x
CCN1/C(=C/C(C)=C/c2sc3ccccc3[n+]2CC)Sc2ccccc21,97,-264,31,99*,58,44*,-35,-5
COc1cc(-c2c(C#N)c(N)nc3[nH]c(=S)[nH]c(=O)c23)ccc1O,95,14,-5,99*,2,33*,21,7
Cc1cc(C)c2c(=O)n(CC(=O)NCCCN3CCOCC3)sc2n1,102,-9,54*,46,-2,54*,32*,0
CCS(=O)(=O)c1cc([N+](=O)[O-])c(Sc2ccccc2NC(C)=O)s1,115,1,36,4,-4,35*,-32,2
COc1cc(N/N=C/c2ccccc2O)ncn1,99,12,-1,21,2,41*,-18,4
O=C(CNc1ccccc1)Nc1ccc(F)cc1,102,-8,-1,-1,-3,-13,x,x
Cc1c(NC(=O)/C(C#N)=C/c2ccc(-c3ccc(Cl)c(Cl)c3)o2)c(=O)n(-c2ccccc2)n1C,117,-15,5,x,1,-3,x,x
COc1ccccc1C(=O)Nc1cc2c(ccc3ccccc32)oc1=O,116,x,-3,-2,-3,-1,x,x
CSc1nc2oc3c(c2c2nncn12)CC(C)(C)SC3,107,3,-8,13,-6,32*,-6,-10
Cc1c(Cl)cccc1NC(=O)C1CCCN(S(C)(=O)=O)C1 (stereo not given),103,-3,-6,4,-5,6,x,x
CSc1nc(=S)c2[nH]c(=S)[nH]c2[nH]1,95,-22,x,99*,x,46*,40*,-3
C/C(=N\N1C(=O)CSC1=S)c1ccc(Br)cc1,93,-62,-3,-30,-2,50*,10,5
CSc1ccc(/C=N\Nc2nncn2N)cc1,102,3,-6,-1,-3,53*,-16,-4
CC1Cc2cc(/C(O)=C3/C(=O)C(=O)N(CCN4CCOCC4)C3c3ccc([N+](=O)[O-])cc3)ccc2O1 (stereo not given),110,6,-6,38,-4,33*,-22,-10
Cc1ccsc1/C=c1\sc2ncnn2c1=O,96,-9,-6,-2,1,87*,55*,4
O=C(NNc1ccc([N+](=O)[O-])cc1)c1ccccc1Cl,73,-7,-7,-28,4,50*,21,0
C[C@@H]1CN([C@@H](C)CO)C(=O)CCCn2nncc2CO[C@H]1CN(C)C(=O)Cc1ccccc1,x,0,x,x,x,x,x,x
O=C(Nc1ccccc1C(F)(F)F)c1ncn[nH]1,107,-7,-4,-10,2,59*,57*,1
COc1ccc(NC(=O)CC2SC(N)=NC2=O)c([N+](=O)[O-])c1 (stereo not given),111,-2,-2,-17,3,4,x,x
CCN(CC)C(=O)CSc1nnc(-c2ccc(F)cc2)n1N,104,2,-2,2,1,-2,x,x
SMILES,Yeast superoxide,CendR NRP1 mod,APOBEC3G inh,ALR inh,APOBEC3A inh,PfM18AAP inh-1,PfM18AAP inh-2,CTSL1 confirm
O=C1NC(=O)/C(=C\c2ccc(N3CCOCC3)o2)N1,103,-13,-5,12,-1,37*,-30,-6
CCN(CC)c1ccc(/C=N/N2CCOCC2)c(O)c1,95,-16,-8,u,-2,12,x,x
C/C(=N\Nc1ncc(Cl)cc1Cl)c1ccc(N2CCOCC2)cc1,118,0,-3,38,-8,52*,5,1
CC(NC(=O)C1CCN(C(=O)[C@@H]2Cc3ccccc3CN2C(=O)OC(C)(C)C)CC1)c1ccccc1 (stereo not given in full),99,-3,-3,0,-3,-3,x,x
CCN(CC)S(=O)(=O)c1ccc(N=NC2=C(O)CC(C)(C)CC2=O)cc1,106,10,-3,-10,-4,0,x,x
CN(C)CCNC(=O)c1cccc(-c2cnc3c(NC=O)cc(-c4ccc(C(=O)N5CCOCC5)cc4)cn23)c1,x,4,x,x,x,x,x,x
NC(=O)COC(=O)c1cccc(S(=O)(=O)N2CCCCC2)c1,107,1,-2,-45,2,-6,x,x
CN1N=C(c2ccc(Cl)cc2)CC(c2ccc(Cl)cc2)C1=O (stereo not given),91,-6,-3,x,-2,3,x,x
COc1cccc(C2C(C#N)=C(N)OC3=C2C(=O)CC(c2ccco2)C3)c1OCc1ccc(F)cc1 (stereo not given),99,-10,1,-5,7,35*,-53,-6
S=c1[nH]c(-c2ccccc2)cn1/N=C/c1ccccc1Br,93,-3,-3,1,-7,33*,24,3
CCn1cc(C(=O)N=c2sc3ccccc3n2C)c(=O)c2ccc(C)nc21,x,x,x,x,x,-1,x,x
C=CCc1cccc(/C=N/c2ncn[nH]2)c1O,75,10,0,x,-2,57*,43*,-4
CCOC(=O)N1CCC(NC(=O)c2ccc3c(c2)sc2nc(-c4ccccc4)cn23)CC1,97,-5,-3,-3,4,40*,-17,0
O=c1c2c(n3nnnc3n1-c1ccccc1)-c1ccccc1CC21CCCC1,105,10,-5,-17,-2,3,x,x
CN(C)C(=C(C#N)C#N)N1CCN(c2ccc(Cl)cc2)CC1,93,8,-2,39,-2,-4,x,x
COc1cc(/C=N/Nc2nncn2/N=C/c2ccc(O)c(OC)c2)ccc1O,104,10,-7,99*,-4,63*,42*,2
Cc1cccc(C(=O)Nc2ccc(C(=O)N/N=C/c3ccc(C)o3)cc2)c1,127,3,-1,0,2,42*,-31,3
CCC(C)NC(=O)c1ccc(CSc2nc3ccncc3n2Cc2ccc(F)cc2)cc1 (stereo not given),92,9,-5,15,-6,-4,x,x
